Assay outcomes (PubChem)
The list is not random: actives were taken first. Their share in the collection is about 5.7%.
GLP-1R agonist: activates the human GLP-1 receptor; HEK293 GLP-1R CRE-luciferase, luminescence, 4-6 h; cells express a hypersensitive GLP-1R form; 0.007% of 380,000 active; AID 624172; Potency, µM (series often up to 45.6 µM), for the others: at the top dose activation, actives largely listed as activators; note: potency is the fitted concentration of half-maximal effect; % of control where 0% means no effect
ClpP mod: qHTS Assay for Activators of ClpP; ATP-dependent Clp protease proteolytic subunit (Bacillus subtilis (strain 168)), P80244; purified B. subtilis ClpP, FRET peptide cleavage, 20 min; Potency, µM (titrated, usually from 57.5 µM), inactives show at the highest dose activity change, negative = active; 1.9% of 340,000 active; AID 651965, 2013; active = well fitted falling curve with a large enough effect; inconclusive = small, poorly fitted or top-dose-only effect; inactive = no such curve, though single readings can be large or run the other way; note: potency is the fitted concentration of half-maximal effect; the source files actives as falling curves though it sought activators and does not explain the sign; nearly all actives have a fitted effect of over 65% in size
Target sequence (P80244 whole entry, looked up): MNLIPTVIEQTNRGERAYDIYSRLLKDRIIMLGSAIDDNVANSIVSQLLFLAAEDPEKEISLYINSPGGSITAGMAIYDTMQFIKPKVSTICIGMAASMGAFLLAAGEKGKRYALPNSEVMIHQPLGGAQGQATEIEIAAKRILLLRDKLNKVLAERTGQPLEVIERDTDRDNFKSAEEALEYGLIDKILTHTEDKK
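Purified B. subtilis ClpP, 10 microg/mL final in Tris/HCl pH8 with KCl, BSA, glycerol and Tween-20, cleaved an Abz/nitrotyrosine-quenched decapeptide. Fluorescence (ex 320, em 430) was read at 0 and 20 min at room temperature. Delta was normalized to 5.8 microM ADEP and DMSO/no-enzyme controls.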
HEK293 tox: cytotoxicity in counter-screen for GLP-1R inverse agonists | 0.13% of 410,000 active | HEK293 cAMP-luciferase reporter cells, luminescence, 24 h | Potency, µM (titrated, usually from 38.3 µM), for inactives: top-dose activity change, negative = inhibition, usual class: inhibitors;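 note: loss of luciferase light is scored as toxicity; potency is the fitted concentration of half-maximal effect; % is set by controls: 0 for no effect and ±100 for the full control effect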
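1536-well qHTS counterscreen of the MLSMR; 200 cells/uL, 12 h pre-incubation, 23 nL cpd, 24 h at 37 deg C 5% CO2, luciferase detection reagent, 12 min RT, luminescence. Inhibition = undesired.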
D3 ag: D3 dopamine receptor (human) agonism; P35462; D3R DiscoveRx beta-arrestin cells, luminescence, 90 min; max activation, %; 0.58% of 410,000 active; in the data active = max activation above about 30%; note: 0% is about no effect
Target sequence (P35462 whole entry, looked up): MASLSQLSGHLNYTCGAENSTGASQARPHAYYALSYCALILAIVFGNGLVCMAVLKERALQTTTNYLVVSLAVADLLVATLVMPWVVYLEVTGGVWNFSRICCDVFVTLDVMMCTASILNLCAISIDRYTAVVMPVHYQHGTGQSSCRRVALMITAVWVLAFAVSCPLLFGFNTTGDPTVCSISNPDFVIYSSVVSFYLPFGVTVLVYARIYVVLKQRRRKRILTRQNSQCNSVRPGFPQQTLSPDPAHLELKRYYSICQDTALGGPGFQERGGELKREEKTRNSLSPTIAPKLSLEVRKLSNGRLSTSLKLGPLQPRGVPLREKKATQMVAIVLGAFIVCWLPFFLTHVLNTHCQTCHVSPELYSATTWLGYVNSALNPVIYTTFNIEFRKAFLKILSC
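Agonist-mode cell screen: cells plated at 1500/well and incubated overnight at 37 °C, then exposed to library compounds for 90 min at 37 °C. Detection reagent was added for 30–60 min at room temperature, and luminescence was read.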
DRD3 antagonist: blocks the human D3 dopamine receptor; P35462; D3R cells, DiscoveRx beta-arrestin luminescence, antagonist mode; hits give low values; max response, negative = inhibition, %; 2.5% of 360,000 active; in the data active = max response below about -50%; inconclusive = no clear call, values can overlap the other calls; note: % is set by controls: 0 for no effect and ±100 for the full control effect
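Cells expressing the human receptor were seeded at 1500 cells/well, incubated overnight at 37 degrees C in 5% CO2, then exposed to library compounds with dopamine controls for 90 minutes at 37 degrees C before luminescent detection.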
GLP1R inv ag: acts as inverse agonist at human GLP-1 receptor; P43220; HEK293 GLP-1R CRE-luciferase, luminescence, 24 h; GLP-1R form is constitutively active; Potency, µM (highest dose often 38.3 µM), inactives show at the top dose activity change, negative = inhibition, most hits filed as inhibitors; 1.6% of 410,000 active; AID 624417; note: potency is the fitted concentration of half-maximal effect; % is set by controls: 0 for no effect and ±100 for the full control effect; nearly all actives have a fitted effect of over 55% in size
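qHTS in 1536-well format: reporter HEK293 cells expressing constitutive GLP-1R activity in DMEM + 10% Nu serum, 24 hr with compounds at 37 deg C, luminescence read after 12 min with detection reagent.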
Active calls of the source: *; [ ] = another dose, or the depositor's remark. Unless noted, calls come from the whole dose curve; as a rule, active = well fitted curve in the direction sought with a large enough effect; inconclusive = small, poorly fitted or top-dose-only effect, or another doubt; inactive = no such curve, though single readings can be large; an effect the other way counts as inactive or inconclusive.

Cc1ccc2oc(-c3ccc(NC(=O)c4cccnc4)cc3)nc2c1 was read as GLP-1R agonist -32%, ClpP mod 51%, HEK293 tox -22%, D3 ag 27, DRD3 antagonist 27 and GLP1R inv ag -9%.
Screening COc1ccc2c(c1)CCc1c-2n[nH]c1C(=O)NCCC(C)C returned GLP-1R agonist -3%, ClpP mod -22%, HEK293 tox -2%, D3 ag -4, DRD3 antagonist -16 and GLP1R inv ag 7.9µM*.
For CCN1CCN(CCn2c(=S)[nH]c3ccccc3c2=O)CC1 the results were GLP-1R agonist 3%, ClpP mod -3%, HEK293 tox -4%, D3 ag 1, DRD3 antagonist -62* and GLP1R inv ag 4%.
`CC1CCCCN1CCCNC(=O)c1ccc(Br)cc1` (centres undefined) gave GLP-1R agonist -4%, ClpP mod 0%, HEK293 tox 6%, D3 ag -31, DRD3 antagonist -65* and GLP1R inv ag -15%.
For COc1ccc(OC)c(CNC(=O)NCc2noc3ccc(C)cc23)c1 the results were ClpP mod 1%, HEK293 tox -10%, D3 ag 2 and GLP1R inv ag 7%.
For COc1ccc(CCNC(=O)c2ccc3c(c2)CCN3S(C)(=O)=O)cc1OC the results were ClpP mod 2%, HEK293 tox 1%, D3 ag -15 and GLP1R inv ag 3%.
O=C(NCc1cccc(F)c1)c1cccc2c1C(=O)c1ccc(N3CCCC3)cc1S2(=O)=O was read as GLP-1R agonist 15%, ClpP mod 0%, HEK293 tox 33%, D3 ag 14, DRD3 antagonist 85 and GLP1R inv ag -6%.
Screening CC(C)C1N=C2c3ccccc3N=C(SCC#N)N2C1=O (centres undefined) returned GLP-1R agonist -8%, ClpP mod 13µM*, HEK293 tox 1%, D3 ag 1, DRD3 antagonist 35 and GLP1R inv ag 8%.
For Cc1ccc(OC(=O)c2snnc2C)cc1C the results were ClpP mod 1%, HEK293 tox -1%, D3 ag 2 and GLP1R inv ag 13%.
`Cc1ccc(S(=O)(=O)N2Cc3ccccc3CC2C(=O)N(C)C)cc1` (centres undefined) gave GLP-1R agonist 11%, ClpP mod 2%, HEK293 tox 0%, D3 ag 0, DRD3 antagonist 25 and GLP1R inv ag -1%.
`CCCCC1=NN(C(=O)c2ccco2)C(O)(C(F)(F)F)C1` (centres undefined) gave GLP-1R agonist 6%, HEK293 tox inconclusive, D3 ag 17, DRD3 antagonist -2 and GLP1R inv ag 2.2µM*.
Screening CC(C)CC(=O)NC(=S)Nc1ccc(N2CCN(C(=O)c3cccs3)CC2)cc1 returned GLP-1R agonist 11%, ClpP mod -3%, HEK293 tox 0%, D3 ag 15, DRD3 antagonist 6 and GLP1R inv ag 10µM*.
`CC(CN1CCOCC1)C(Cc1ccccc1)(Cc1ccccc1)C(=O)N1CCCC1` (centres undefined) gave GLP-1R agonist -5%[110 µM].
For O=[N+]([O-])c1cccc(NC(=S)NCCc2ccccc2)c1 the results were GLP-1R agonist -7%, ClpP mod 1%, HEK293 tox 0%, D3 ag -25, DRD3 antagonist -71* and GLP1R inv ag 0%.
`COc1cccc(C(=O)NC2CC3CCCC(C2)N3Cc2ccc(C)cc2)c1` (centres undefined) gave GLP-1R agonist -2%, ClpP mod -1%, HEK293 tox -24%, D3 ag -18, DRD3 antagonist -112* and GLP1R inv ag inconclusive.
Screening O=[N+]([O-])c1ccc(NC(=S)N2CCN(c3ccc(F)cc3)CC2)cc1 returned GLP-1R agonist -27%, ClpP mod 18µM*, HEK293 tox 26%, D3 ag -8, DRD3 antagonist 22 and GLP1R inv ag 0%.
COc1ccc(OCc2ccc(-c3nc(C#N)c(NCc4ccc(F)cc4)o3)o2)cc1 was read as ClpP mod 32µM*, HEK293 tox -8%, D3 ag 5 and GLP1R inv ag inconclusive.
Screening Cc1ccc(C(=O)Nc2ccc(Cl)cn2)cc1 returned GLP-1R agonist -7%, ClpP mod 0%, HEK293 tox -21%, D3 ag -13, DRD3 antagonist 6 and GLP1R inv ag inconclusive.
Screening COc1ccc(OC)c2c(=O)cc(C(=O)O)[nH]c12 returned GLP-1R agonist -3%, ClpP mod 0%, HEK293 tox 13%, D3 ag 5, DRD3 antagonist 6 and GLP1R inv ag 3%.
For CC(=O)c1c(C)nn(CC(=O)NC2CCCN(Cc3ccc(CC(C)C)cc3)C2)c1C (centres undefined) the results were GLP-1R agonist 4%, ClpP mod -1%, HEK293 tox 2%, D3 ag 9, DRD3 antagonist -9 and GLP1R inv ag 11µM*.
Screening Cc1nc(-c2ccc(Cl)cc2)sc1C1(C)CC(c2ccccc2Br)=NO1 (centres undefined) returned GLP-1R agonist -1%, ClpP mod 25µM*, HEK293 tox 6%, D3 ag 57*, DRD3 antagonist 28 and GLP1R inv ag -24%.
Screening O=C(NCc1ccco1)C1CCN(C(=O)N2CCOc3ccccc32)CC1 returned ClpP mod 0%, HEK293 tox 2%, D3 ag 1 and GLP1R inv ag 4%.
O=C(O)C(=O)Nc1cccc(C2=NN=N[N]2)c1 was read as GLP-1R agonist 0%.
Screening COc1ccc(N=C2NC(=O)/C(=C/c3ccc(O)c(OC)c3)S2)cc1 returned GLP-1R agonist 9%, ClpP mod -8%, HEK293 tox -17%, D3 ag 2, DRD3 antagonist 6 and GLP1R inv ag 57%.
For COc1ccc2c(c1)CCc1c(C(=O)Nc3c(C)nn(Cc4ccccc4)c3C)noc1-2 the results were GLP-1R agonist 5%, ClpP mod inconclusive, HEK293 tox 11%, D3 ag 14, DRD3 antagonist 32 and GLP1R inv ag inconclusive.
